Measured values: PubChem BioAssay AID652057 (Broad Institute, 2013)
In all, about 1,400 compounds went through this assay and about 1,000 (71%) were called active. How the calls were made is not given here. The set was probably picked from earlier hits. Not all results are given here. Measured potencies and affinities stand elsewhere.

test: blockers of HIV-1 envelope-mediated cell-cell fusion – cherry-pick, dose response (AID 652057); conditions: HeLa-JRFL Env/CEM21 cell fusion, luciferase; series mostly up to 35 µM

Activity change, negative = inhibition, inactive:
C=CC[n+]1c(-c2ccc(C)cc2)csc1NNC(=O)Nc1ccccc1, O=C1c2cccc(OCc3ccc(F)cc3)c2CCN1Cc1ccccc1, NC(=S)c1ccc(OCCCc2ccccc2)cc1, O=C(C[C@H]1C[C@@H]2c3cc(NC(=O)C4CCC4)ccc3O[C@@H]2[C@@H](CO)O1)NCc1ccc2c(c1)OCO2, C=CCOc1c(Br)cc(CNc2ccc(NC(=O)C(C)C)c(OC)c2)cc1OC, CC1(C)N=C(N)N=C(N)N1CCCCc1ccccc1, COc1cc(-c2c(-c3cc(OC)c(OC)c(OC)c3)noc2C)ccc1F, O=C(CNC(=O)c1cccc(-n2cccc2)c1)Nc1ccccc1Br, COc1ccccc1S(=O)(=O)Nc1ccc2c(c1)C(=O)N(C)C[C@@H](OC)[C@@H](C)CN[C@@H](C)CO2, CCCNC(=O)C[C@H]1C[C@H]2c3cc(NC(=O)CN(C)C)ccc3O[C@H]2[C@@H](CO)O1, COc1ccc(NC(=O)c2ccc(Cl)c(S(=O)(=O)N3CCc4ccccc4C3)c2)cn1, O=C(Nc1ccc(F)cc1)Nc1ccc2c(c1)[C@@H]1C[C@H](CC(=O)N3CCCCC3)O[C@@H](CO)[C@@H]1O2, COc1ccccc1Oc1ccc(S(=O)(=O)NCc2ccccn2)cc1, O=C(Nc1ccc(Oc2ccccc2)cc1)c1csc([C@H]2C[C@H](O)[C@@H](CO)O2)n1, COc1ccc(OC)c(-c2cc(C(=O)Nc3c(C)nn(Cc4ccc(Cl)cc4)c3C)no2)c1, CCCCS(=O)(=O)N1CCN(C(=O)C(=O)c2cccc(C(F)(F)F)c2)CC1, CCS(=O)(=O)Nc1ccc2c(c1)C(=O)N(C)C[C@H](OC)[C@@H](C)CN(C(=O)C1CCC1)[C@H](C)CO2, CN(C)Cc1cn(CC[C@@H]2CC[C@H](N)[C@H](CO)O2)nn1, Nc1nonc1C(=O)NCCNCc1cc(Br)ccc1OCc1ccccc1F, CN1CCN(C(=O)C[C@H]2C[C@@H]3c4cc(NS(C)(=O)=O)ccc4O[C@@H]3[C@H](CO)O2)CC1, CCCCOc1ccc(S(=O)(=O)Nc2cccnc2)cc1, O=C(Nc1ccc(C(=O)OC2CCCCC2)cc1)c1ccncc1, C[C@H](CO)N1C[C@H](C)[C@@H](CN(C)C(=O)Nc2cccc3ccccc23)OCCCC[C@H](C)Oc2ccc(N(C)C)cc2C1=O, C[C@H]1CN([C@@H](C)CO)C(=O)c2cccc(NC(=O)c3ccncc3)c2O[C@@H]1CN(C)C(=O)Nc1cccc2ccccc12
